The source of these data is paper PMC7862700, “An all-to-all approach to the identification of sequence-specific readers for epigenetic DNA modifications on cytosine”.

Test in all cases: DAPPL (digital affinity profiling via proximity ligation, sequencing); 10 mM Tris-HCl pH 7.5, 50 mM NaCl, 1 mM DTT, 4% glycerol, room temperature, 30 min; GST-TFs on glutathione beads, 16-mer random dsDNA library, 0.1% formaldehyde crosslink after washing; high values mean tight binding
The target in one assay is T1, FEV (Homo sapiens, UniProt Q99581 1-238).
T1 sequence: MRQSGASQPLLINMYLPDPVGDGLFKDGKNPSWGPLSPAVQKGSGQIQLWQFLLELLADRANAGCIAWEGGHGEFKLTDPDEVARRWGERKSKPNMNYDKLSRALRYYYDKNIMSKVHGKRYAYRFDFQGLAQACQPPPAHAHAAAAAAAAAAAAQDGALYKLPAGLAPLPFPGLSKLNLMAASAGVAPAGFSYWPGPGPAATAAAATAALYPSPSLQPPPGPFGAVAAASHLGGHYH
Conditions: protein: recombinant; tags: N-terminal GST; dsDNA, one strand shown. The method in brief: (§1)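 After expression in yeast as GST fusions, human transcription factors were bound to glutathione beads, DNA-barcoded and mixed with a tag-only sample. The pools were incubated with 200 nmole of a 16-mer random double-stranded DNA library in Tris/NaCl/DTT/glycerol buffer (30 min, room temperature), washed and crosslinked with 0.1% formaldehyde. Proximity ligation with BsaI/T4 ligase ran for 1 h at 37 °C, before PCR amplification and sequencing on an Illumina NextSeq500. Binding signal is a hexamer's read frequency for a factor divided by its frequency for the tag-only sample.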

In another assay the target is ETV5 (Homo sapiens, UniProt P41161 1-510). To be noted: protein: recombinant; tags: N-terminal GST; dsDNA, one strand shown. Put shortly:
as §1

The target in another assay is HSF1 (Homo sapiens, UniProt Q00613 1-529). To be noted: protein: recombinant; tags: N-terminal GST; chain copies: 3; dsDNA, one strand shown. Put shortly:
as §1

The target in the next assay is T2, SPIC (Homo sapiens, UniProt Q8N5J4 1-248).
T2 sequence: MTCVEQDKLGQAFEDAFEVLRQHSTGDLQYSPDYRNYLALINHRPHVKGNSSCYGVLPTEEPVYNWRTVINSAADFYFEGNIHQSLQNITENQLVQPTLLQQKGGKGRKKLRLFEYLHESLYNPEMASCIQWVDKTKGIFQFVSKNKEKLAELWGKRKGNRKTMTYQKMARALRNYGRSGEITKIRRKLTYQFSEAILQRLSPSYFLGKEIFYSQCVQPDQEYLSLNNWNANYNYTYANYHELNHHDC
Conditions: protein: recombinant; tags: N-terminal GST; dsDNA, one strand shown. The method in brief: as §1

The target in the next assay is ELF4 (Homo sapiens, UniProt Q99607 1-663). Conditions: protein: recombinant; tags: N-terminal GST; dsDNA, one strand shown. The method in brief: as §1
ELF4, sequence (Q99607 whole entry): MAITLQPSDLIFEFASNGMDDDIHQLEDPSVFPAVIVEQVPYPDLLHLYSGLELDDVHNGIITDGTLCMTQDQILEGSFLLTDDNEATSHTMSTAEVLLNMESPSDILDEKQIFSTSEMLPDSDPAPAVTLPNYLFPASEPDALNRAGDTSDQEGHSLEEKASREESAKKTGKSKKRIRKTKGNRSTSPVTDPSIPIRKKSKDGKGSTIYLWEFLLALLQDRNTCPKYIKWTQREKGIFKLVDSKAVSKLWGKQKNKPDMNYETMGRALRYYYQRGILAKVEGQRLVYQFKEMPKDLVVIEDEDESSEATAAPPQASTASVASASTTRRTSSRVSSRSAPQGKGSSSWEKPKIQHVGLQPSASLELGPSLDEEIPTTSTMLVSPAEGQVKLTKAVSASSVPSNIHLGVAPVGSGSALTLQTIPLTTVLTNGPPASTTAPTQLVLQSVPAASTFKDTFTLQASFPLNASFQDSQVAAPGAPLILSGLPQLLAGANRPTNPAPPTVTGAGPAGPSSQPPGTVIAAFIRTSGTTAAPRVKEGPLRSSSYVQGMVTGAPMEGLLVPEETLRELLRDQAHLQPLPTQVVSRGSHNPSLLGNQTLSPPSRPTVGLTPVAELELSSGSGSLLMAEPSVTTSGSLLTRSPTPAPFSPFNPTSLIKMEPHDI
The target in another assay is T3, ELK4 (Homo sapiens, UniProt P28324-2 1-405).
T3 sequence: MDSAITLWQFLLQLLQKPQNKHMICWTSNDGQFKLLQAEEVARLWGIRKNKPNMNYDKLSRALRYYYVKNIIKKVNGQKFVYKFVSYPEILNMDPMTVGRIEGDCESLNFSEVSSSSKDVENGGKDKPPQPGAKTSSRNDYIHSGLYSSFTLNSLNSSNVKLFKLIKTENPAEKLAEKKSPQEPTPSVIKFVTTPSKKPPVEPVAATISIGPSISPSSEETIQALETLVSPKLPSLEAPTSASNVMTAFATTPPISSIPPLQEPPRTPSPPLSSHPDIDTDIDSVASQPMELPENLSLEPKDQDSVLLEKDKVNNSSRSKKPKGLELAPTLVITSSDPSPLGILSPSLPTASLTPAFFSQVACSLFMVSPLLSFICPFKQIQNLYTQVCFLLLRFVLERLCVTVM
Conditions: protein: recombinant; tags: N-terminal GST; dsDNA, one strand shown. The method in brief:
as §1

The target of a further assay is T4, ETV2 (Homo sapiens, UniProt O00321 1-342).
T4 sequence: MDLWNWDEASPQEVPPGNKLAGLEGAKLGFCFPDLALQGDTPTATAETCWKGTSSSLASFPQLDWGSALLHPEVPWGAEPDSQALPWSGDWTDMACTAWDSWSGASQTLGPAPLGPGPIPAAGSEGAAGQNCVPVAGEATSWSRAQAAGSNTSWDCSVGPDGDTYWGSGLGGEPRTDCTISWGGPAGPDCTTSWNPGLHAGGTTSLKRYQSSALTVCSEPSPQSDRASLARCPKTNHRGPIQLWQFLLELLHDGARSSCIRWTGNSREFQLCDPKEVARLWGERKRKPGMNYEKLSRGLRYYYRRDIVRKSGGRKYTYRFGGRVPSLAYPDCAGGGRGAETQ
To be noted: protein: recombinant; tags: N-terminal GST; dsDNA, one strand shown. Put shortly: as §1

The target in another assay is T5, ELF3 (Homo sapiens, UniProt P78545 1-371).
T5 sequence: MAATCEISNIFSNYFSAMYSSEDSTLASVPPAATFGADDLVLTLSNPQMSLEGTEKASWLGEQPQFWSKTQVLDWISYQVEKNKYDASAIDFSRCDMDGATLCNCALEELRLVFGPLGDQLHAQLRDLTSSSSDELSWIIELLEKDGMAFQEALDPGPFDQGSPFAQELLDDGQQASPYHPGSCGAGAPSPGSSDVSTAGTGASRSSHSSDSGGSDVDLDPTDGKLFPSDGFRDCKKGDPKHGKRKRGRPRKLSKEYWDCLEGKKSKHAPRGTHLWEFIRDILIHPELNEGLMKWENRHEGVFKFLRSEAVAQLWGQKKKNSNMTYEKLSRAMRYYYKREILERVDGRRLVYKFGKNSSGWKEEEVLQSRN
To be noted: protein: recombinant; tags: N-terminal GST; dsDNA, one strand shown. Put shortly:
as §1

For the next assay, the target named is CRX (Homo sapiens, UniProt O43186 1-299). To be noted: protein: recombinant; tags: N-terminal GST; dsDNA, one strand shown. The method in brief: as §1
CRX, sequence (O43186 whole entry): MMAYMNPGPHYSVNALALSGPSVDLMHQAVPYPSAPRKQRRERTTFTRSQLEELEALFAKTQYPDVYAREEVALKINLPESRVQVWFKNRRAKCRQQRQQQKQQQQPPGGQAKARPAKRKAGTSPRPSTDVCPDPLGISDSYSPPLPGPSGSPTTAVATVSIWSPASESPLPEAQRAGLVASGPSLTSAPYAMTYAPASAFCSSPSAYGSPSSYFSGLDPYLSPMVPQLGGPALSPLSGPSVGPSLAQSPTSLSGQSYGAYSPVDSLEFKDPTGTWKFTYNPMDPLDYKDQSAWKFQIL
In a further assay the target is ETV1 (Homo sapiens, UniProt P50549 1-477). To be noted: protein: recombinant; tags: N-terminal GST; dsDNA, one strand shown. The method in brief:
as §1

Another assay concerns the target T6, ERF (Homo sapiens, UniProt P50548 1-548).
T6 sequence: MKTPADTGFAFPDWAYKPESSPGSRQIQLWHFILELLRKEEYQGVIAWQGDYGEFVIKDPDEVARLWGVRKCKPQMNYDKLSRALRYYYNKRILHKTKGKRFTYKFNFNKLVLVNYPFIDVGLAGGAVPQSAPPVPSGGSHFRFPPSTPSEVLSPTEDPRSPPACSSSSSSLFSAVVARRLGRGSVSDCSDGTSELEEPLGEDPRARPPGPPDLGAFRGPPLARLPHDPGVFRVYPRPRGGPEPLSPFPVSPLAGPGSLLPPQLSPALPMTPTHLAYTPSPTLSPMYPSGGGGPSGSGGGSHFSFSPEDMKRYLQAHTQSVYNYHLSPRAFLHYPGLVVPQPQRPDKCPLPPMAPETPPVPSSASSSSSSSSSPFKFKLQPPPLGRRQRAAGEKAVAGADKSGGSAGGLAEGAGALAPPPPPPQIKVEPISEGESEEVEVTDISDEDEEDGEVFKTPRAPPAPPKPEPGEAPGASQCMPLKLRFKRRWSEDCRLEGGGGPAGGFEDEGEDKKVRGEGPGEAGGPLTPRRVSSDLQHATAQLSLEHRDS
Conditions: protein: recombinant; tags: N-terminal GST; dsDNA, one strand shown. The method in brief:
as §1

The target in another assay is T7, ETV3L (Homo sapiens, UniProt Q6ZN32 1-361).
T7 sequence: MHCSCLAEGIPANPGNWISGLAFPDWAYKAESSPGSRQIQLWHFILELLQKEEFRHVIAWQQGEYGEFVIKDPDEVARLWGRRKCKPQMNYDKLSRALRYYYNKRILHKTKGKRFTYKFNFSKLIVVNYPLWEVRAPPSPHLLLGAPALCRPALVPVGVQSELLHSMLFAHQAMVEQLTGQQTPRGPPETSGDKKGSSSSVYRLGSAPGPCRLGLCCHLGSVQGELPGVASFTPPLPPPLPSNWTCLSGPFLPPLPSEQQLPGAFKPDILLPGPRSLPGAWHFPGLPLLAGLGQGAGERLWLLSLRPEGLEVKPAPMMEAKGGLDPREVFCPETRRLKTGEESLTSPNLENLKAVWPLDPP
To be noted: protein: recombinant; tags: N-terminal GST; dsDNA, one strand shown. Put shortly:
as §1

A further assay has as its target T8, ETS2 (Homo sapiens, UniProt P15036 1-469).
T8 sequence: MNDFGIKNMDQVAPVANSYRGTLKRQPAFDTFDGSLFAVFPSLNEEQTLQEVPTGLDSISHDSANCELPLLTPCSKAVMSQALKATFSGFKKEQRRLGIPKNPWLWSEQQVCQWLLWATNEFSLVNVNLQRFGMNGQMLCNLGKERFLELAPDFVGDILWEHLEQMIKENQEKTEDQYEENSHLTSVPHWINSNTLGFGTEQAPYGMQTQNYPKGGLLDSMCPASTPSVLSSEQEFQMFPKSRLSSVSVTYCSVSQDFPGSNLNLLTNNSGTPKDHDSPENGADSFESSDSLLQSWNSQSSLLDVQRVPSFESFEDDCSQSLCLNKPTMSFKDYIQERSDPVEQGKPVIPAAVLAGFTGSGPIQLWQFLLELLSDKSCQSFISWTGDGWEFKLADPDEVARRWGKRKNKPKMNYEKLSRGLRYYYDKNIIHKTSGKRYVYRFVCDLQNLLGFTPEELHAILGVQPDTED
To be noted: protein: recombinant; tags: N-terminal GST; dsDNA, one strand shown. The method in brief: as §1

A further assay deals with T9, SPDEF (Homo sapiens, UniProt O95238 1-335).
T9 sequence: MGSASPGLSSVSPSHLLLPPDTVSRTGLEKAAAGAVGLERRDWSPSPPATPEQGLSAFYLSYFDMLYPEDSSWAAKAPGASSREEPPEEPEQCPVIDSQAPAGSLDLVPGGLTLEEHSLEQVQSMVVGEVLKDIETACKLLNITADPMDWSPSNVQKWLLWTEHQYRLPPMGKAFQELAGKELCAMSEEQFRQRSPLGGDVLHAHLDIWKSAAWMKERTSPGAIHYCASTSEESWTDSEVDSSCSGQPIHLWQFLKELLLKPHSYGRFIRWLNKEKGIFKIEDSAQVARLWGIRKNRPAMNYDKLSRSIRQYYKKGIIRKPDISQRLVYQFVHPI
Conditions: protein: recombinant; tags: N-terminal GST; dsDNA, one strand shown. Put shortly:
as §1

The target of another assay is T10, ETV7 (Homo sapiens, UniProt Q9Y603 1-341).
T10 sequence: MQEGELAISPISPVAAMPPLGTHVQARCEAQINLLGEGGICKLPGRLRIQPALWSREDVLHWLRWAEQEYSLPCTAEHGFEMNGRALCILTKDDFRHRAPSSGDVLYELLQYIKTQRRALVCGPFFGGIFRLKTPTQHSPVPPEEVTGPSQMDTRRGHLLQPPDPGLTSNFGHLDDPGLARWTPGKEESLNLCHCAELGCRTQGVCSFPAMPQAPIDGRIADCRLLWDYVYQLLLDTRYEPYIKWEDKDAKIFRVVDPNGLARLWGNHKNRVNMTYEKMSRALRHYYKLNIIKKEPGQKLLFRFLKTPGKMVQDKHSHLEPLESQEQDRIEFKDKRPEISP
Conditions: protein: recombinant; tags: N-terminal GST; dsDNA, one strand shown. Put shortly: as §1

Another assay addresses T11, ELF5 (Homo sapiens, UniProt Q9UKW6-2 1-255).
T11 sequence: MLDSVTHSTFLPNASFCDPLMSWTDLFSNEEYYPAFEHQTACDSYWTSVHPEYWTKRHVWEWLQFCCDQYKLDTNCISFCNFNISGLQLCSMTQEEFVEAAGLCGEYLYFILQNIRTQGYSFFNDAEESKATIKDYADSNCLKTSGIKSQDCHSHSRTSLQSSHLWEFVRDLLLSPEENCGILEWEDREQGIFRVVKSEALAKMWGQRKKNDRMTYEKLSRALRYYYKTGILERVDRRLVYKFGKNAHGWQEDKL
Conditions: protein: recombinant; tags: N-terminal GST; dsDNA, one strand shown. The method in brief: as §1

For another assay, the target named is T12, ETV3 (Homo sapiens, UniProt P41162-2 1-143).
T12 sequence: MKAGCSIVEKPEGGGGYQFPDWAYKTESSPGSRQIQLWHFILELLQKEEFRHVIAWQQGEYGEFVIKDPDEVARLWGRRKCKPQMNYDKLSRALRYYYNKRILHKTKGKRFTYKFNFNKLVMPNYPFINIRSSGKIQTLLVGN
Conditions: protein: recombinant; tags: N-terminal GST; dsDNA, one strand shown. Put shortly: as §1

A further assay addresses ETV6 (Homo sapiens, UniProt P41212 1-452). Conditions: protein: recombinant; tags: N-terminal GST; dsDNA, one strand shown. Put shortly: as §1

ETV5, sequence (P41161 whole entry): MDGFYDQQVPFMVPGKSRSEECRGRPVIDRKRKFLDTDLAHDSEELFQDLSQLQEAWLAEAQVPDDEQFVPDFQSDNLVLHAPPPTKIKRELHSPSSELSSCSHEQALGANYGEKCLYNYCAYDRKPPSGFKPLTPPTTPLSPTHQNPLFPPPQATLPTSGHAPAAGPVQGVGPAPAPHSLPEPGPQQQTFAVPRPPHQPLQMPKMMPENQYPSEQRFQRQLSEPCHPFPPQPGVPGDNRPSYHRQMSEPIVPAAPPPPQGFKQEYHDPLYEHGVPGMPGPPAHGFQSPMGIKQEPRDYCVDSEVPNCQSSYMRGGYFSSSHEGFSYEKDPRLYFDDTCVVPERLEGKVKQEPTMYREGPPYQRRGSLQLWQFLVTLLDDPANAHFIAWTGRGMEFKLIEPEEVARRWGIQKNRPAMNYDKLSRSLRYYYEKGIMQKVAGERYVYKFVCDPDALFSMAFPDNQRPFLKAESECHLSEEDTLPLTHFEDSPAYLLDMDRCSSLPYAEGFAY
HSF1, sequence (Q00613 whole entry): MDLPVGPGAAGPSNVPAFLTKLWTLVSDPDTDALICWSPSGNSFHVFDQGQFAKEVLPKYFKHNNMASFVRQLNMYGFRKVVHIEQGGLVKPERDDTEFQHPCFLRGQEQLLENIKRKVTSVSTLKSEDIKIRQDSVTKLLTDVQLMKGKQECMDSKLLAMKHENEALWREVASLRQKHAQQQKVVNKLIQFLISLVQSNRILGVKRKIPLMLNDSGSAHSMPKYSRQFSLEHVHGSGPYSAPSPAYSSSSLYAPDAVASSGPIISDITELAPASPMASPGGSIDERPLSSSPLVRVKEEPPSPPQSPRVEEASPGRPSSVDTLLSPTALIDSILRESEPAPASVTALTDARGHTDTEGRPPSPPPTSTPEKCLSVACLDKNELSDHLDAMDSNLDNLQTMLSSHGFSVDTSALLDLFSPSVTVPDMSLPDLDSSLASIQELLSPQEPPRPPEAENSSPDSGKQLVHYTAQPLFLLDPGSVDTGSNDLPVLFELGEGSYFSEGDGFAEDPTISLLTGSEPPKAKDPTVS
ETV6, sequence (P41212 whole entry): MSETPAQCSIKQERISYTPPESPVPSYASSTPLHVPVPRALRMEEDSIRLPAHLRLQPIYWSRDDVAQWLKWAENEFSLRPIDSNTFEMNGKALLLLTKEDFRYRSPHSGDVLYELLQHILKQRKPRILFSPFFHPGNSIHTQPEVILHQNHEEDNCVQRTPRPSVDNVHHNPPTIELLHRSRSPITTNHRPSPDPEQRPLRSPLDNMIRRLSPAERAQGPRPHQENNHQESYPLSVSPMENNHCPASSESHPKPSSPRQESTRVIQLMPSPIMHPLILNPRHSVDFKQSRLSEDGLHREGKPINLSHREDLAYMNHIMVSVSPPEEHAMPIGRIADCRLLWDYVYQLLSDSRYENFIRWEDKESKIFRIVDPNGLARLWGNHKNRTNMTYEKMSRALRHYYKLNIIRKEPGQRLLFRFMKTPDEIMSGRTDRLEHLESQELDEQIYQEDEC
ETV1, sequence (P50549 whole entry): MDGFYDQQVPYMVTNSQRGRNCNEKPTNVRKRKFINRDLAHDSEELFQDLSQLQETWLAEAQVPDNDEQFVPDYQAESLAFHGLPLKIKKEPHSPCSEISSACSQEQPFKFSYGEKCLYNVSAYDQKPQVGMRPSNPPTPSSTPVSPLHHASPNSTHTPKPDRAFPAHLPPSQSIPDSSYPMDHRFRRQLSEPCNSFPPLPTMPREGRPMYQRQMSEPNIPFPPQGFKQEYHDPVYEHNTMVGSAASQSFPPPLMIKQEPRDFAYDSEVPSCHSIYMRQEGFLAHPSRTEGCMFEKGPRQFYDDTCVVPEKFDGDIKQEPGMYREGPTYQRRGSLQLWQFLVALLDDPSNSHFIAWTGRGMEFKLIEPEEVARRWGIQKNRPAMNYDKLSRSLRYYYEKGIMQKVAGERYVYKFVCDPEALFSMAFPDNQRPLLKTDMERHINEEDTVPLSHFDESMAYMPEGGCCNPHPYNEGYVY

In the case of ACGCCT, the binding signal is 1.17 fold enrichment (6-mer frequency, TF over GST control) in the assay with FEV; 1.2 fold enrichment (6-mer frequency, TF over GST control) with ETV5; 1.15 fold enrichment (6-mer frequency, TF over GST control) with HSF1; 1.25 fold enrichment (6-mer frequency, TF over GST control) with SPIC; 1.21 fold enrichment (6-mer frequency, TF over GST control) with ELF4; 1.09 fold enrichment (6-mer frequency, TF over GST control) in the assay with ELK4. Moreover, the binding signal with ETV2 is 1.29 fold enrichment (6-mer frequency, TF over GST control); with ELF3, 1.12 fold enrichment (6-mer frequency, TF over GST control); in the assay with CRX, 1.08 fold enrichment (6-mer frequency, TF over GST control); with ETV1, 1.05 fold enrichment (6-mer frequency, TF over GST control); in the assay with ERF it was 1.15 fold enrichment (6-mer frequency, TF over GST control); with ETV3L, 1.31 fold enrichment (6-mer frequency, TF over GST control). Besides, the binding signal in the assay with ETS2 is 1.17 fold enrichment (6-mer frequency, TF over GST control); with SPDEF, 1.12 fold enrichment (6-mer frequency, TF over GST control); with ETV7, 1.01 fold enrichment (6-mer frequency, TF over GST control); with ELF5 it was 1.09 fold enrichment (6-mer frequency, TF over GST control); with ETV3, 1.19 fold enrichment (6-mer frequency, TF over GST control); with ETV6 it was 1.3 fold enrichment (6-mer frequency, TF over GST control).
